Screens deposited in PubChem BioAssay by National Center for Advancing Translational Sciences (NCATS).
RORg inh: blocks mouse ROR gamma transcriptional activity; Drosophila S2 Gal4-RORgamma UAS-luciferase reporter, 20 h; Potency, µM (highest dose often 53.6 µM), without a hit: at the highest dose activity change, negative = inhibition, hits mostly inhibitors; 310,000 compounds, 5.4% hits; AID 2551; also: nearly all actives have a fitted effect of over 60% in size
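Read-out: Photinus luciferase luminescence; inhibitors lower reporter signal. Insect Schneider cells with Gal4-ROR gamma fusion under metallothionein promoter, UAS reporter; 700 uM final copper sulfate induction, 20 hr, ambient temperature.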
Gal4-VP16 FLuc: counter-screen for ROR gamma inhibitors: Gal4-VP16 reporter; Drosophila S2 Gal4-VP16 UAS-luciferase, luminescence, 20 h; Potency, µM (top dose mostly 53.6 µM), without a hit: at the top dose activity, negative = inhibition, hits mostly inhibitors; 310,000 compounds, 3.5% hits; AID 2546;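 also: Gal4-VP16 expression switched on by copper sulfate through the metallothionein promoter; nearly all actives have a fitted effect of over 50% in size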
PLK1 PBD block: PLK1 (human) polo-box domain binding inhibition; Plk1 PBD binding of FITC phosphopeptide, fluorescence polarization; Potency, µM, without a hit: max response, negative = inhibition, usual class: inhibitors; 360,000 compounds, 2.8% hits; also: series mostly up to about 57 µM; nearly all actives have a fitted effect of over 65% in size
Sfp PPTase inh: Sfp phosphopantetheinyl transferase inhibition; 310,000 compounds, 3.5% hits; Potency, µM, inactives show largest response in the series, negative = inhibition, most hits filed as inhibitors; Biochemical Sfp PPTase activity, qHTS;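 also: the enzyme is Sfp with the accession as filed and its product quenches rhodamine fluorescence; 0% = enzyme reaction without inhibitor and -100% = no enzyme wells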
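Fluorescence-quenching assay with 15 nM Sfp, 5 uM rhodamine-CoA and 12.5 uM BHQ-2-labelled ybbR peptide in pH 7.6 Hepes/MgCl2 buffer. Enzyme was pre-incubated with compound for 15 min at room temperature. Rate was taken from the 30-min fluorescence change (525/598 nm).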
ALDH1A1 inh: inhibitors of human aldehyde dehydrogenase 1A1. P00352. Purified ALDH1A1, NADH fluorescence, propionaldehyde substrate. Potency, µM (series often up to 75.3 µM), for the others: at the top dose activity, negative = inhibition, usual class: inhibitors. 220,000 compounds, 7.3% hits. AID 1030; active = well fitted inhibition curve with a large enough effect, not every such curve was filed as active; inconclusive = small, poorly fitted or top-dose-only effect, or another doubt; inactive = no such curve, though single readings can be large or run the other way;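 also: plate controls were no enzyme wells and a reference inhibitor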
Target sequence (P00352 whole entry, looked up): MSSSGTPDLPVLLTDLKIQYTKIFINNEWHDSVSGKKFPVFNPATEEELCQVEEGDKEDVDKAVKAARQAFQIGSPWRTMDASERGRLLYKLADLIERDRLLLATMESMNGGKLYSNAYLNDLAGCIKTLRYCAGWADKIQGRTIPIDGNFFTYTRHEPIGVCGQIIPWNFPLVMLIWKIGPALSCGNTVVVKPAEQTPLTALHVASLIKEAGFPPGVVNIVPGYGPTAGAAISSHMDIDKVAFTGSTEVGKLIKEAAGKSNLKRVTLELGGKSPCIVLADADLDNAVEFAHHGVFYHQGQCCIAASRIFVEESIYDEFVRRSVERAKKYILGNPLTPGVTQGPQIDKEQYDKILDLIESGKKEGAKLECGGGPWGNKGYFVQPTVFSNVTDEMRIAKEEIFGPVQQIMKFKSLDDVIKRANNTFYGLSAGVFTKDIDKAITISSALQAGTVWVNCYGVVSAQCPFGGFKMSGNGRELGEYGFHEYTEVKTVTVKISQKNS
Numbers without * were called inactive; [ ] = remark or other dose. Compounds with a hit are over-represented: about 12% of the library has one in this group of screens. Unless noted, calls follow the shape of the dose curve; as a rule, active = well fitted curve in the direction sought with a large enough effect; inconclusive = small, poorly fitted or top-dose-only effect, or another doubt; inactive = no such curve, though single readings can be large; an effect the other way counts as inactive or inconclusive. Unless noted, % is scaled to controls: 0 for no effect and ±100 for the full control effect; potency is read from the fitted curve at half-maximal effect.

For Nc1ccc2oc(-c3ccccc3Cl)nc2c1 the results were RORg inh -24%, Gal4-VP16 FLuc -28%, PLK1 PBD block 5%, Sfp PPTase inh -1% and ALDH1A1 inh 6%.
For CCOC(=O)[C@]12CCCC=C1N(Cc1ccco1)C(=O)[C@H](CC(=O)NCc1cccc3ccccc13)C2 the results were PLK1 PBD block -12%.
`Cc1ccc2nc(-c3ccc(NC(=O)C4CCCO4)cc3)[nH]c2c1` (stereo unspecified) gave RORg inh 6.3µM*, Gal4-VP16 FLuc 7.1µM*, PLK1 PBD block -1%, Sfp PPTase inh 8% and ALDH1A1 inh inconclusive.
CCNc1ncc2nc(C)c(=O)n(C)c2n1 was read as RORg inh 3%, Gal4-VP16 FLuc -3%, Sfp PPTase inh 16% and ALDH1A1 inh inconclusive.
NC(c1csc(Nc2nccc(C(F)(F)F)n2)n1)C1CCCCC1 (stereo unspecified) was read as PLK1 PBD block -5%.
`O=S(=O)(c1cccc(NC(=S)N2CCN(c3cccc(Cl)c3)CC2)c1)C(F)F` gave RORg inh 13µM*, Gal4-VP16 FLuc inconclusive, PLK1 PBD block -3%, Sfp PPTase inh 17% and ALDH1A1 inh inconclusive.
Screening CCCCSCc1ccc(C(=O)O)o1 returned RORg inh -1%, Gal4-VP16 FLuc 1%, PLK1 PBD block -8%, Sfp PPTase inh 19% and ALDH1A1 inh 5%.
`Cc1ccc(NC(=S)NCC23C=CC(O2)C2C(=O)N(c4ccc(C)cc4)C(=O)C23)cc1` (stereo unspecified) gave RORg inh inconclusive, Gal4-VP16 FLuc 14µM*, PLK1 PBD block -10%, Sfp PPTase inh 35µM* and ALDH1A1 inh 1.3µM*.
`Cc1cc(C(=O)O)ccc1-c1ccc(/C=C2\SC(=O)N(CC(=O)Nc3ccc4c(c3)OCO4)C2=O)o1` gave RORg inh 12%, Gal4-VP16 FLuc inconclusive and Sfp PPTase inh 50µM*.
Screening C=CCn1c(SCCNC(C)=O)nc2cc(-c3ccccc3)sc2c1=O returned RORg inh inconclusive, Gal4-VP16 FLuc 1%, PLK1 PBD block -10% and Sfp PPTase inh 4%.
O=C(CN1CCCC1)Nc1ccccc1Sc1ccc(Cl)cc1 was read as RORg inh 32%, Gal4-VP16 FLuc -13%[10 µM], PLK1 PBD block -3%, Sfp PPTase inh 79µM* and ALDH1A1 inh -2%.
For [O-]/[N+](=C\c1ccncc1)c1ccccc1 the results were RORg inh 17%, Gal4-VP16 FLuc 6%, PLK1 PBD block -11%, Sfp PPTase inh -28% and ALDH1A1 inh 15µM*.
For Cc1ccccc1C(=O)N(C)[C@H]1C[C@H]2c3[nH]c4ccccc4c3CCN2C(=O)[C@H]1[C@H](C)O the results were PLK1 PBD block -5%.
`Cc1ccc(N=C2NC(=O)/C(=C/C=C/c3ccco3)S2)cc1` gave RORg inh -36%, Gal4-VP16 FLuc -3%, PLK1 PBD block inconclusive, Sfp PPTase inh inconclusive and ALDH1A1 inh 4.5µM*.
`CC(Sc1nnc(-c2cccs2)n1N)C(=O)NCC1CCCO1` (stereo unspecified) gave PLK1 PBD block -1%.
`Cc1cc(S(=O)(=O)Nc2ncnc3sccc23)ccc1F` gave PLK1 PBD block -20%.
For COc1cccc(CNc2ccc3[nH]c(=O)[nH]c3c2)c1OCc1ccc(F)cc1 the results were RORg inh inconclusive, Gal4-VP16 FLuc 25%, PLK1 PBD block -9% and Sfp PPTase inh -9%.
CCOC(=O)Cc1nnc(NC(=O)CSc2nnc3c4ccccc4n(C(C)C)c3n2)s1 was read as RORg inh 5%, Gal4-VP16 FLuc -16%, PLK1 PBD block -3%, Sfp PPTase inh -15% and ALDH1A1 inh 28µM*.
CCc1cc(OCCCSc2nc(C)cc(=O)[nH]2)ccc1Cl was read as RORg inh inconclusive, Gal4-VP16 FLuc 8.9µM*, PLK1 PBD block -23%, Sfp PPTase inh 4% and ALDH1A1 inh inconclusive.
CCOC(=O)C(C)On1c(-n2nc(C)cc2C)nc2ccccc2c1=O (stereo unspecified) was read as RORg inh 2.5µM*, Gal4-VP16 FLuc 6.3µM*, PLK1 PBD block -23% and Sfp PPTase inh -9%.
